Results as given in PubChem BioAssay (EPA / NIEHS).
Inconclusive results are not listed. Calls of active or inactive are those of the source. The calls were made as follows, unless noted: active = hit-call score of the fitted dose curve at least 0.9, where 1 is the maximum; inconclusive = response in the unintended direction; inactive = score below 0.9.

What was measured:
[1] = Tanguay_ZF_120hpf_AXIS_legacy: (Legacy) Oregon State University Tanguay Lab 120 Hour Post-fertilization zebrafish Assay for Body Axis Malformation (AID 2283635);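 as to AC50: potency for an increased fraction of larvae scored with body axis malformation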
Procedure, shortened: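 Each dechorionated embryo was exposed alone from 6 hpf, with DMSO at 0.64% (vol/vol) and trimethyltin chloride 5 uM as positive control. Axis malformation was recorded at 120 hpf unless the embryo had died.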

[2] = Tanguay_ZF_120hpf_EYE_legacy: (Legacy) Oregon State University Tanguay Lab 120 Hour Post-fertilization zebrafish Assay for Eye Malformation (AID 2283636);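 also: binary presence or absence of eye malformation scored by brightfield in 120 hpf larvae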
Procedure, shortened: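 Dechorionated wild-type Tropical 5D zebrafish embryos were exposed statically from 6 hpf, one per well, to 120 hpf at 28C in sealed, foil-covered plates with 0.64% DMSO. Eye malformation was scored present/absent by brightfield microscopy against DMSO controls.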

[3] = Tanguay_ZF_120hpf_SNOU_legacy: (Legacy) Oregon State University Tanguay Lab 120 Hour Post-fertilization zebrafish Assay for Snout Malformation (AID 2283637)
Procedure, shortened: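 Tropical 5D wild-type zebrafish embryos, dechorionated with pronase at 4 hpf, were exposed singly from 6 hpf to 120 hpf statically at 28C in 0.64% DMSO. Snout malformation was scored present/absent by brightfield microscopy, fitted against DMSO.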

[4] = Tanguay_ZF_120hpf_JAW_legacy: (Legacy) Oregon State University Tanguay Lab 120 Hour Post-fertilization zebrafish Assay for Jaw Malformation (AID 2283638);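 as to AC50: active means more embryos with jaw malformation than DMSO controls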
Procedure, shortened: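 Wild-type 5D embryos, chorion removed at 4 hpf, dosed singly from 6 hpf; 28C static, sealed, foil-covered, to 120 hpf. Endpoint: jaw defect yes/no (brightfield); mortality excludes scoring.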

[5] = Tanguay_ZF_120hpf_OTIC_legacy: (Legacy) Oregon State University Tanguay Lab 120 Hour Post-fertilization zebrafish Assay for Otic Vesicle Malformation (AID 2283639)
Procedure, shortened: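 Tropical 5D wild-type zebrafish embryos statically exposed in 0.64% DMSO at 28C until 120 hpf; 5uM trimethyltin chloride as positive control. Otic vesicle malformation scored present/absent by brightfield; dead embryos not scored; gain fitted versus DMSO.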

[6] = Tanguay_ZF_120hpf_BRAI_legacy: (Legacy) Oregon State University Tanguay Lab 120 Hour Post-fertilization zebrafish Assay for Brain Malformation (AID 2283641)
Procedure, shortened: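 Static exposure of staged wild-type embryos until 120 hpf, kept at 28C with light excluded and final DMSO of 0.64% (vol/vol). Presence or absence of brain malformation was noted under brightfield; mortality precluded scoring.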

[7] = Tanguay_ZF_120hpf_SOMI_legacy: (Legacy) Oregon State University Tanguay Lab 120 Hour Post-fertilization zebrafish Assay for Somite Malformation (AID 2283647)
Procedure, shortened: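 Somitogenesis defects are recorded as binary calls in whole larvae at 120 hpf after continuous static chemical exposure starting at 6 hpf in dechorionated 5D embryos. DMSO serves as negative control and baseline.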

[8] = Tanguay_ZF_120hpf_CFIN_legacy: (Legacy) Oregon State University Tanguay Lab 120 Hour Post-fertilization zebrafish Assay for Caudal Fin Malformation (AID 2283649)
Procedure, shortened: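 Single dechorionated 5D wild-type embryos are dosed at 6 hpf (final DMSO 0.64%) and held statically at 28C. Caudal fin malformation is recorded as present or absent at 120 hpf under brightfield, excluding dead embryos.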

[9] = Tanguay_ZF_120hpf_PIG_legacy: (Legacy) Oregon State University Tanguay Lab 120 Hour Post-fertilization zebrafish Assay for Pigmentation Malformation (AID 2283650)
Procedure, shortened: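 Tropical 5D wild-type zebrafish embryos, dechorionated with pronase at 4 hpf, were exposed singly from 6 hpf to 120 hpf statically at 28C in sealed, dark plates with 0.64% DMSO; pigmentation scored present/absent by brightfield microscopy, fitted against DMSO.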

[10] = Tanguay_ZF_120hpf_CIRC_legacy: (Legacy) Oregon State University Tanguay Lab 120 Hour Post-fertilization zebrafish Assay for Circulatory Malformation (AID 2283651)
Procedure, shortened: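 Dechorionated wild-type 5D zebrafish embryos, one per well, statically exposed from 6 to 120 hpf at 28C with 0.64% DMSO; circulatory malformation scored present/absent by brightfield microscopy at 120 hpf, dead embryos excluded.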

[11] = read-out: kallikrein-3 (KLK3), KLK3 (gene 354); test: LTEA_HepaRG_KLK3: Life Technologies and Expression Analysis (LTEA) Assay for kallikrein-3 (KLK3) using HepaRG (AID 2283652; active = hit-call score of the fitted dose curve at least 0.9, where 1 is the maximum; inactive = score below 0.9); conditions: mRNA level, 48 h; actives raise or lower the signal
Procedure, shortened: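 Differentiated human HepaRG cells in serum-free induction medium exposed 48 h in duplicate, eight-point half-log series from 100 uM in 0.5% DMSO. KLK3 mRNA by qRT-PCR, normalised to ACTB, GAPDH, POLR2A; bidirectional fit versus DMSO.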

[12] = read-out: solute carrier (SLC22A6), SLC22A6 (gene 9356); test: LTEA_HepaRG_SLC22A6: Life Technologies and Expression Analysis (LTEA) Assay for solute carrier (SLC22A6) using HepaRG (AID 2283653; active = hit-call score of the fitted dose curve at least 0.9, where 1 is the maximum; inactive = score below 0.9); conditions: mRNA level, 48 h; actives raise or lower the signal
Procedure, shortened: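 Gene-expression endpoint in HepaRG hepatic cells: duplicate 8-point concentration-response, highest 100 uM, 48 h treatment in serum-free medium with 0.5% DMSO. SLC22A6 expression measured by qRT-PCR, normalised to ACTB/GAPDH/POLR2A.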

[13] = Tanguay_ZF_120hpf_SWIM_legacy: (Legacy) Oregon State University Tanguay Lab 120 Hour Post-fertilization zebrafish Assay for Swim Bladder Malformation (AID 2283654);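 also: swim bladder malformation in each larva scored yes or no under brightfield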
Procedure, shortened: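 Dechorionated Tropical 5D wild-type embryos, placed singly from 6 hpf, were statically exposed at 28C to 120 hpf with 0.64% DMSO final; swim bladder malformation was scored present/absent by brightfield microscopy, gain of signal relative to DMSO controls.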

[14] = Tanguay_ZF_120hpf_TRUN_legacy: (Legacy) Oregon State University Tanguay Lab 120 Hour Post-fertilization zebrafish Assay for Truncated Body (AID 2283655)
Procedure, shortened: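 Single dechorionated zebrafish embryos received test chemical from 6 hpf in 0.64% DMSO, kept at 28C. At 120 hpf, brightfield inspection noted any truncated body.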

[15] = Tanguay_ZF_120hpf_NC_legacy: (Legacy) Oregon State University Tanguay Lab 120 Hour Post-fertilization zebrafish Assay for Notochord and Tail Malformation (AID 2283656)
Procedure, shortened: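 Dechorionated Tropical 5D wild-type zebrafish embryos, one per well from 6 hpf, statically exposed to 120 hpf at 28C in 0.64% DMSO final. Notochord distortion scored present/absent by brightfield; dead embryos excluded.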

[16] = read-out: solute carrier (SLC10A1), SLC10A1 (gene 6554); test: LTEA_HepaRG_SLC10A1: Life Technologies and Expression Analysis (LTEA) Assay for solute carrier (SLC10A1) using HepaRG (AID 2283657; active = hit-call score of the fitted dose curve at least 0.9, where 1 is the maximum; inactive = score below 0.9); conditions: mRNA level, 48 h; actives raise or lower the signal
Procedure, shortened: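 Differentiated HepaRG cells were plated 48 h, then exposed in serum-free induction medium for 48 h to 8 concentrations (top 100 uM, half-log steps, 0.5% DMSO). SLC10A1 mRNA was quantified by qRT-PCR normalized to ACTB, GAPDH, POLR2A; bidirectional fit versus DMSO.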

[17] = read-out: matrix metalloproteinase-1 (MMP1), MMP1 (gene 4312); test: LTEA_HepaRG_MMP1: Life Technologies and Expression Analysis (LTEA) Assay for matrix metalloproteinase-1 (MMP1) using HepaRG (AID 2283658; active = hit-call score of the fitted dose curve at least 0.9, where 1 is the maximum; inactive = score below 0.9); conditions: mRNA level, 48 h; actives raise or lower the signal
Procedure, shortened: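 In this screen, human liver HepaRG cultures receive each chemical in duplicate for 48 h (top 100 uM, 0.5% DMSO). MMP1 expression is then quantified by TaqMan qRT-PCR with ACTB/GAPDH/POLR2A normalization.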

[18] = system: Thyroperoxidase (TPO), gene 54314; test: CCTE_Simmons_AUR_rTPO: CCTE's Amplex UltraRed Assay for Thyroperoxidase (TPO) Inhibition, Simmons Lab (AID 2283662);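 as to AC50: potency for loss of signal meaning inhibition of peroxidase activity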
Procedure, shortened: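 Rat thyroid microsomes (5 ug protein) with 25 uM Amplex UltraRed and 300 uM H2O2 in 200 mM phosphate buffer, 30 min at 37C in dark; fluorescence 544/590 nm. Eight concentrations, 5 nM–87.5 uM final, 0.5% DMSO, triplicate biological replicates.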

[19] = Tanguay_ZF_120hpf_PFIN_legacy: (Legacy) Oregon State University Tanguay Lab 120 Hour Post-fertilization zebrafish Assay for Pectoral Fin Malformation (AID 2283648);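 also: each larva judged yes or no for fin defect by brightfield with dead larvae skipped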
Procedure, shortened: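 Tropical 5D wild-type embryos, dechorionated with pronase at 4 hpf, were placed singly in wells at 6 hpf and statically exposed until 120 hpf at 28C, sealed and dark, with 0.64% (vol/vol) final DMSO; pectoral fin malformation scored present/absent.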

Measured: AC50

C=CC(=C)CCC=C(C)C
inactive: [1] | [2] | [3] | [4] | [5] | [6] | [7] | [8] | [9] | [10] | [11] | [12] | [13] | [14] | [15] | [16] | [17] | [18]

CC/C(=C\C(=N/O)C(N)=O)C(C)[N+](=O)[O-] (stereo not given)
active: [18] 26.3 µM
inactive: [1] | [2] | [3] | [4] | [5] | [6] | [7] | [19] | [8] | [9] | [10] | [13] | [14] | [15]

Clc1nc(Cl)c(Cl)c(Cl)c1Cl
inactive: [1] | [2] | [3] | [4] | [5] | [6] | [7] | [19] | [8] | [9] | [10] | [13] | [14] | [15]

CCOC(=O)COc1ccc2c(c1)CC(NCC(O)c1cccc(Cl)c1)CC2 (stereo not given)
inactive: [1] | [2] | [3] | [4] | [5] | [6] | [7] | [19] | [8] | [9] | [13] | [14]

CCCC(=O)OCC
inactive: [1] | [2] | [3] | [4] | [5] | [6] | [7] | [19] | [8] | [9] | [10] | [13] | [14] | [15]

CCCCC(CC)COC(=O)c1ccc(C(=O)OCC(CC)CCCC)cc1 (stereo not given)
inactive: [1] | [2] | [3] | [4] | [5] | [6] | [7] | [19] | [8] | [9] | [10] | [13] | [14] | [15]

O=C(O)c1cc(N=Nc2ccc(S(=O)(=O)Nc3ccccn3)cc2)ccc1O
inactive: [1] | [2] | [3] | [4] | [5] | [7] | [19] | [8] | [9] | [13] | [14] | [15]

Nc1ccc(Nc2ccccc2)cc1
active: [1] 43.8 µM | [2] 45.8 µM | [3] 34.9 µM | [4] 27.2 µM | [6] 45.1 µM | [7] 40.1 µM | [19] 41.2 µM | [8] 47 µM | [9] 48.7 µM | [13] 45.6 µM | [14] 40.8 µM | [18] 3.09 µM
inactive: [5] | [15]

CC(C)CCO
inactive: [1] | [2] | [3] | [4] | [5] | [6] | [7] | [19] | [8] | [9] | [10] | [13] | [14] | [15]

CC(C)CCCCCCOC(=O)c1ccc(C(=O)OCCCCCCC(C)C)c(C(=O)OCCCCCCC(C)C)c1
inactive: [1] | [2] | [3] | [4] | [5] | [6] | [7] | [19] | [8] | [9] | [10] | [11] | [12] | [13] | [14] | [15] | [16] | [17]

Nc1nc2ncc(CNc3ccc(C(=O)N[C@@H](CCC(=O)O)C(=O)O)cc3)nc2c(=O)[nH]1
inactive: [1] | [2] | [3] | [4] | [5] | [8] | [9] | [10] | [13] | [14]
active: [18] 20.5 µM

O=C(CCCCCCCCc1cccnc1)N1CCC(C=C(c2ccccc2)c2ccccc2)CC1
inactive: [1] | [2] | [3] | [4] | [5] | [6] | [7] | [19] | [8] | [9] | [10] | [13] | [14]
active: [18] 27.6 µM

CCCCCCCCCCCCc1ccccc1
inactive: [1] | [2] | [3] | [4] | [5] | [6] | [7] | [19] | [8] | [10] | [13] | [14] | [15]

CNS(=O)(=O)c1cc(C(=O)N2CCC(CCN3C4CCC3CC(n3c(C)nc5ccccc53)C4)(c3cccc(F)c3)CC2)c(Cl)cc1F (stereo not given)
inactive: [1] | [2] | [3] | [4] | [5] | [6] | [7] | [19] | [9] | [13] | [14] | [15]

CC(C)CCCCCCCOC(=O)CCCCC(=O)OCCCCCCCC(C)C
inactive: [1] | [2] | [3] | [4] | [5] | [6] | [7] | [19] | [8] | [9] | [10] | [13] | [14] | [15]

CC(C)(O)c1coc(S(=O)(=O)NC(=O)Nc2c3c(cc4c2CCC4)CCC3)c1
inactive: [1] | [2] | [3] | [4] | [5] | [6] | [7] | [19] | [8] | [9] | [10] | [13] | [14]
active: [18] 7.6 µM

O=c1[nH]c2ccc(S(=O)CCN3CCC(Cc4ccc(F)cc4)CC3)cc2o1 (stereo not given)
inactive: [1] | [2] | [3] | [4] | [5] | [6] | [7] | [19] | [8] | [9] | [10] | [14]
